# Article PMC8384837, “Expanding the binding specificity for RNA recognition by a PUF domain”
# Biological target: PUM1 PUF domain R4-PFV (Homo sapiens, UniProt Q14671 828-1176, N971P;H972F;Q975V)
# Assay: yeast three-hybrid, YBZ-1, SC-Leu-His + 0.5 mM 3-AT, 4 days
# Conditions: tags: N-Gal4 AD-HA kept; label: inside an RPR1-promoter hybrid RNA with tandem MS2 sites; ssRNA
# In short: (§1)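 The interaction score is the log change in variant frequency from input to selection. Scores were computed in log2 with a pseudocount of 1 for absent variants, using Illumina sequencing of PCR-amplified repeat regions. The input came from four days on SC-Leu and the selection from four days on SC-Leu-His + 0.5 mM 3-AT. The cells were strain YBZ-1 (LexA–MS2 coat fusion, HIS3 reporter) co-expressing Pumilio-1 PUF domain libraries and matching RNA elements from a centromeric plasmid.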
# PUM1 PUF domain R4-PFV, sequence (Q14671 828-1176 N971P/H972F/Q975V): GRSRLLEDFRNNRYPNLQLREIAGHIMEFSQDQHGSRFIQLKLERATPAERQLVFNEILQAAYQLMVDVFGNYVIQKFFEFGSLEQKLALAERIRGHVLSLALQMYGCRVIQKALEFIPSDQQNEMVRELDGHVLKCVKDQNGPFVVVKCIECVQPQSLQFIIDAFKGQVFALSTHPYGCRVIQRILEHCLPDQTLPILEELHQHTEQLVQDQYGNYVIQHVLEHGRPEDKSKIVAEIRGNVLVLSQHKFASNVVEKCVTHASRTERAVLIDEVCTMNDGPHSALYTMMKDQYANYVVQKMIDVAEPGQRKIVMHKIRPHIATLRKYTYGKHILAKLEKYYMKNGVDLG
row,Sequence,binding signal
1,GGCUAGAACUAGUGGAUCCCCCGGCGCCCGGCGGCUCGAGCCCGGGUAAGUGUAAAUAGUCUGCAUGCCGCCGGGCGCCAUGCCUGCAGGUCGACUCUAGAAAACAUG,6.08 log2 enrichment (interaction score)
2,GGCUAGAACUAGUGGAUCCCCCGGCGCCCGGCGGCUCGAGCCCGGGUAAGUGUACAUAGUCUGCAUGCCGCCGGGCGCCAUGCCUGCAGGUCGACUCUAGAAAACAUG,5.7 log2 enrichment (interaction score)
3,GGCUAGAACUAGUGGAUCCCCCGGCGCCCGGCGGCUCGAGCCCGGGUAAGUGUAUAUAGUCUGCAUGCCGCCGGGCGCCAUGCCUGCAGGUCGACUCUAGAAAACAUG,6.87 log2 enrichment (interaction score)

# Biological target: PUM1 PUF domain R1-YMR (Homo sapiens, UniProt Q14671 828-1176, S863Y;R864M;Q867R)
# Sequence (Q14671 828-1176 S863Y/R864M/Q867R): as the sequence (Q14671 828-1176 N971P/H972F/Q975V) above, with S36Y, R37M, Q40R, P144N, F145H, V148Q counted along it
# Assay: as above
# Conditions: tags: N-Gal4 AD-HA kept; label: inside an RPR1-promoter hybrid RNA with tandem MS2 sites; ssRNA
# In short: as §1
row,Sequence,binding signal
1,GGCUAGAACUAGUGGAUCCCCCGGCGCCCGGCGGCUCGAGCCCGGGUAAGUGUAAAUAGUCUGCAUGCCGCCGGGCGCCAUGCCUGCAGGUCGACUCUAGAAAACAUG,2.85 log2 enrichment (interaction score)
2,GGCUAGAACUAGUGGAUCCCCCGGCGCCCGGCGGCUCGAGCCCGGGUAAGUGUAAAUUGUCUGCAUGCCGCCGGGCGCCAUGCCUGCAGGUCGACUCUAGAAAACAUG,4.12 log2 enrichment (interaction score)
3,GGCUAGAACUAGUGGAUCCCCCGGCGCCCGGCGGCUCGAGCCCGGGUAAGUGUAAAUCGUCUGCAUGCCGCCGGGCGCCAUGCCUGCAGGUCGACUCUAGAAAACAUG,6.92 log2 enrichment (interaction score)

# Biological target: PUM1 PUF domain R5-GMR (Homo sapiens, UniProt Q14671 828-1176, C1007G;R1008M;Q1011R)
# Sequence (Q14671 828-1176 C1007G/R1008M/Q1011R): as the sequence (Q14671 828-1176 N971P/H972F/Q975V) above, with P144N, F145H, V148Q, C180G, R181M, Q184R counted along it
# Assay: as above
# Conditions: tags: N-Gal4 AD-HA kept; label: inside an RPR1-promoter hybrid RNA with tandem MS2 sites; ssRNA
# In short: as §1
row,Sequence,binding signal
1,GGCUAGAACUAGUGGAUCCCCCGGCGCCCGGCGGCUCGAGCCCGGGUAAGUGUAAAUAGUCUGCAUGCCGCCGGGCGCCAUGCCUGCAGGUCGACUCUAGAAAACAUG,0.88 log2 enrichment (interaction score)
2,GGCUAGAACUAGUGGAUCCCCCGGCGCCCGGCGGCUCGAGCCCGGGUAAGUGUCAAUAGUCUGCAUGCCGCCGGGCGCCAUGCCUGCAGGUCGACUCUAGAAAACAUG,3.28 log2 enrichment (interaction score)
3,GGCUAGAACUAGUGGAUCCCCCGGCGCCCGGCGGCUCGAGCCCGGGUAAGUGUUAAUAGUCUGCAUGCCGCCGGGCGCCAUGCCUGCAGGUCGACUCUAGAAAACAUG,1.23 log2 enrichment (interaction score)

# Biological target: PUM1 PUF domain R8-TYK (Homo sapiens, UniProt Q14671 828-1176, N1122T;Q1126K)
# Sequence (Q14671 828-1176 N1122T/Q1126K): as the sequence (Q14671 828-1176 N971P/H972F/Q975V) above, with P144N, F145H, V148Q, N295T, Q299K counted along it
# Assay: as above
# Conditions: tags: N-Gal4 AD-HA kept; label: inside an RPR1-promoter hybrid RNA with tandem MS2 sites; ssRNA
# In short: as §1
row,Sequence,binding signal
1,GGCUAGAACUAGUGGAUCCCCCGGCGCCCGGCGGCUCGAGCCCGGGUAAGUGUAAAUAGUCUGCAUGCCGCCGGGCGCCAUGCCUGCAGGUCGACUCUAGAAAACAUG,2.62 log2 enrichment (interaction score)
2,GGCUAGAACUAGUGGAUCCCCCGGCGCCCGGCGGCUCGAGCCCGGGUAAGGGUAAAUAGUCUGCAUGCCGCCGGGCGCCAUGCCUGCAGGUCGACUCUAGAAAACAUG,3.38 log2 enrichment (interaction score)
3,GGCUAGAACUAGUGGAUCCCCCGGCGCCCGGCGGCUCGAGCCCGGGUAAGCGUAAAUAGUCUGCAUGCCGCCGGGCGCCAUGCCUGCAGGUCGACUCUAGAAAACAUG,2.07 log2 enrichment (interaction score)
